Over roughly 18,000 sequences, “log2 normalized intensity” has its median near 0.36; the highest 2% begin near 7.3. The list comes from a sample in which the highest values are over-represented; it also holds similar and randomly drawn sequences.
Target: T1, HNF4alpha8 (COS-7 nuclear extract) (Homo sapiens, UniProt P41235-5 1-452)
T1 sequence: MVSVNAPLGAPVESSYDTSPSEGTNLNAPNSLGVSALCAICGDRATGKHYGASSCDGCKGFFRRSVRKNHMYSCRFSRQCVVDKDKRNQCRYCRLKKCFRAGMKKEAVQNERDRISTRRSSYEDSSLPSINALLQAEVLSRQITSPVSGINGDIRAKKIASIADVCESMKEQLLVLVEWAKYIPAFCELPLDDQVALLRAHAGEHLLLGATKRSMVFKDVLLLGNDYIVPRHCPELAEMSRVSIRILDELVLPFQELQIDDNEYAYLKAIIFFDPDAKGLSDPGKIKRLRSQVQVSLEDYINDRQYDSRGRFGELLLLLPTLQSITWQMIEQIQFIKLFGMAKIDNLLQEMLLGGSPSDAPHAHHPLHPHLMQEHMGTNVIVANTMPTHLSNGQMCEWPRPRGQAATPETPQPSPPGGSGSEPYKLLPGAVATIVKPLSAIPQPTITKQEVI
Experiment: protein-binding microarray; COS-7 nuclear extract on double-stranded Agilent 4x180k PBM; binding buffer, salt, pH and temperature not given in the material; high values mean tight binding
Settings: chain copies: 2; label: 3' end of strand 1 on the slide; dsDNA, one strand shown
Method in brief: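 A human HNF4α isoform was expressed in COS-7 cells by transient CaPO4 transfection, and nuclear extracts were prepared. These were applied to a custom Agilent SurePrint G3 4x180k array carrying ~44,000 test sequences in quadruplicate as double-stranded ~60-nt oligonucleotides, and an Agilent G2565CA scanner imaged bound HNF4α at 2-µm resolution. The background-corrected, normalized gProcessedSignal from Agilent software was used as the binding signal.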

Q: For “ACCTTTGCCCTTGACTTTTTGTGGGGGCAGGCCTAGGGAGATTAGAGTATCGGTCGA”, which binding signal is on record?
A: 3.39 log2 normalized intensity

Q: With “CTAGGCTCCAGGGCACTGCCCTTTGGAACCGCCTAGGGAGATTAGAGTATCGGTCGA” as the sequence, how does the binding signal read?
A: 7.42 log2 normalized intensity

Q: Which binding signal does the source give for “GGAACCCCACCCCCACGCCCCCCAGCGGAAGCCTAGGGAGATTAGAGTATCGGTCGA” here?
A: 7.38 log2 normalized intensity

Q: Which binding signal does the source give for “TAAGATTCTGGTCAAAGGTCAATGAAGCTCGCCTAGGGAGATTAGAGTATCGGTCGA” here?
A: 6.64 log2 normalized intensity

Q: Which binding signal does the source give for “TGATTACCCTTATCTTATCTCCTGCTAAATGCCTAGGGAGATTAGAGTATCGGTCGA” here?
A: -0.759 log2 normalized intensity

Q: For “TTCCCTTGGAATGCCAGATGACCTTTGCCCGCCTAGGGAGATTAGAGTATCGGTCGA”, which binding signal is on record?
A: 10.2 log2 normalized intensity

Q: “GCAGAGGGACAACTGAGTTACGTAATGTGTGCCTAGGGAGATTAGAGTATCGGTCGA” was tested. Which binding signal did it give?
A: 0.932 log2 normalized intensity

Q: “CGTGGGCATGCCTCCCAGAGCATTGTTTATGCCTAGGGAGATTAGAGTATCGGTCGA” was tested. Which binding signal did it give?
A: -0.764 log2 normalized intensity

Q: Which binding signal does the source give for “TTGCCCTTCTTGGATGCCCTTCCCTAACCCGCCTAGGGAGATTAGAGTATCGGTCGA” here?
A: 3.04 log2 normalized intensity

Q: Which binding signal does the source give for “CAATGACCTTTGACCCTTCTCTGGGAGAAAGCCTAGGGAGATTAGAGTATCGGTCGA” here?
A: 8.44 log2 normalized intensity

Q: Which binding signal does the source give for “CACCTCTGCTTATCTCAACTGATTTACCTCGCCTAGGGAGATTAGAGTATCGGTCGA” here?
A: 0.918 log2 normalized intensity

Q: For “CTATGTCAGGCCATTTCACCTTTGCCCTGTGCCTAGGGAGATTAGAGTATCGGTCGA”, which binding signal is on record?
A: 7.53 log2 normalized intensity

Q: With “CAGAGACAATGTGAGCAGGTGTGTGGCATCGCCTAGGGAGATTAGAGTATCGGTCGA” as the sequence, how does the binding signal read?
A: 0.13 log2 normalized intensity

Q: “CCGCGGCGGGCCCTCGACCTTTGCCCTCCAGCCTAGGGAGATTAGAGTATCGGTCGA” was tested. Which binding signal did it give?
A: 9.76 log2 normalized intensity

Q: How did the binding signal turn out when “AATTCCAGTTTGGACTTTGATCCTGATGACGCCTAGGGAGATTAGAGTATCGGTCGA” was run?
A: 10 log2 normalized intensity

Q: How did the binding signal turn out when “GTACTTTGTACATGGGAATAGACATTCCAGGCCTAGGGAGATTAGAGTATCGGTCGA” was run?
A: 1.99 log2 normalized intensity

Q: Which binding signal does the source give for “GGATTATGGAGATGGAGATGGCCTGGAGGTGCCTAGGGAGATTAGAGTATCGGTCGA” here?
A: 0.909 log2 normalized intensity

Q: With “TTGCCATGACCTTTGAAGCCCAGAACACTCGCCTAGGGAGATTAGAGTATCGGTCGA” as the sequence, how does the binding signal read?
A: 4.51 log2 normalized intensity

Q: For “CCTTGATGTGTATTTGTAGCTTCAAACCAGGCCTAGGGAGATTAGAGTATCGGTCGA”, which binding signal is on record?
A: 1.52 log2 normalized intensity

Q: “CAAATAACATTCCTAACATTCTTCCTCACAGCCTAGGGAGATTAGAGTATCGGTCGA” was tested. Which binding signal did it give?
A: -0.982 log2 normalized intensity

Q: Which binding signal does the source give for “AGTGGTTTAAAAACTTATCTTGTGACCTTTGCCTAGGGAGATTAGAGTATCGGTCGA” here?
A: 7.47 log2 normalized intensity

Q: With “GGTTGCACTCTGGTGCCCTCTGAGTGTTTGGCCTAGGGAGATTAGAGTATCGGTCGA” as the sequence, how does the binding signal read?
A: 2.54 log2 normalized intensity

Q: How did the binding signal turn out when “ACCAGACTACCTCTTTAGGCTGGACTCTGAGCCTAGGGAGATTAGAGTATCGGTCGA” was run?
A: 4.7 log2 normalized intensity

Q: How did the binding signal turn out when “CCTCTCAGGAATGTGGATGCTAAAAGTGAAGCCTAGGGAGATTAGAGTATCGGTCGA” was run?
A: -0.262 log2 normalized intensity

Q: How did the binding signal turn out when “ATCTCACACAGTACTTTGTACATGGGAATAGCCTAGGGAGATTAGAGTATCGGTCGA” was run?
A: 1.8 log2 normalized intensity

Q: For “TTCTCTCTTGGACTCTTGGACTCCCTGAAGGCCTAGGGAGATTAGAGTATCGGTCGA”, which binding signal is on record?
A: 5.73 log2 normalized intensity

Q: Which binding signal does the source give for “ACGACCTTTGGACTTGAATTATCCTTATGGGCCTAGGGAGATTAGAGTATCGGTCGA” here?
A: 6.99 log2 normalized intensity

Q: Which binding signal does the source give for “TACAGGGAGCTATTCTTTAACCAGAGTCTAGCCTAGGGAGATTAGAGTATCGGTCGA” here?
A: -0.822 log2 normalized intensity

Q: “GCCACATCCTGTCTCCTTTAACCTTCATTCGCCTAGGGAGATTAGAGTATCGGTCGA” was tested. Which binding signal did it give?
A: 1.97 log2 normalized intensity

Q: For “GTCAGTCTTTGTTCTAGTAAGGCCTTCAAAGCCTAGGGAGATTAGAGTATCGGTCGA”, which binding signal is on record?
A: 0.595 log2 normalized intensity

Q: Which binding signal does the source give for “CCCAAGATGGATTGGGTCCACACATTCCTAGCCTAGGGAGATTAGAGTATCGGTCGA” here?
A: 0.829 log2 normalized intensity

Q: Which binding signal does the source give for “GATGTTTAGCTATCAGTGTTGACCTCTGGAGCCTAGGGAGATTAGAGTATCGGTCGA” here?
A: 6.06 log2 normalized intensity

Q: For “CAATCCAGAAGGCGCTGAACTTTGCCTTGTGCCTAGGGAGATTAGAGTATCGGTCGA”, which binding signal is on record?
A: 5.04 log2 normalized intensity

Q: For “AGCATGTTTGGTGACCCGTGACCCTCAGGAGCCTAGGGAGATTAGAGTATCGGTCGA”, which binding signal is on record?
A: 3.82 log2 normalized intensity

Q: “CCTGGTGACCTTTGTTTGGTCAAATACCTAGCCTAGGGAGATTAGAGTATCGGTCGA” was tested. Which binding signal did it give?
A: 3.66 log2 normalized intensity

Q: How did the binding signal turn out when “GGGCAGGGTCAGAACCTGCCCATGACCTTTGCCTAGGGAGATTAGAGTATCGGTCGA” was run?
A: 6.45 log2 normalized intensity

Q: How did the binding signal turn out when “TTTTCTTGGACTTTGGTCATCCTTTACTTTGCCTAGGGAGATTAGAGTATCGGTCGA” was run?
A: 6.91 log2 normalized intensity

Q: Which binding signal does the source give for “AGTATTACCATGTCCTGTGATTAAGGTCAAGCCTAGGGAGATTAGAGTATCGGTCGA” here?
A: 2.96 log2 normalized intensity

Q: For “ATAGCTGCCTGTGTGTTCTGCTATTCATTAGCCTAGGGAGATTAGAGTATCGGTCGA”, which binding signal is on record?
A: 0.562 log2 normalized intensity

Q: With “GCATGACCTCAACTCTCAGTTTGGCTCTTAGCCTAGGGAGATTAGAGTATCGGTCGA” as the sequence, how does the binding signal read?
A: 0.116 log2 normalized intensity

Q: With “ATTCAGCATTGCTTGGGAGCAGTCCTTGGGGCCTAGGGAGATTAGAGTATCGGTCGA” as the sequence, how does the binding signal read?
A: -0.959 log2 normalized intensity

Q: For “ATGCCCAAATGAATAATCCCCTCCTGGACTGCCTAGGGAGATTAGAGTATCGGTCGA”, which binding signal is on record?
A: 3.33 log2 normalized intensity

Q: For “TGCCTCTTTTCTGCTTTTGGAATTTGACCTGCCTAGGGAGATTAGAGTATCGGTCGA”, which binding signal is on record?
A: 8.78 log2 normalized intensity

Q: With “TCTTCAGGCTGGGGCCCCATCGACCTTTGCGCCTAGGGAGATTAGAGTATCGGTCGA” as the sequence, how does the binding signal read?
A: 7.4 log2 normalized intensity

Q: How did the binding signal turn out when “TGCTCTCAGCACACTCTGGTACCATGGATGGCCTAGGGAGATTAGAGTATCGGTCGA” was run?
A: 0.953 log2 normalized intensity

Q: How did the binding signal turn out when “TCAAGCTCAATGCAACCAGTTGGTGGGTCAGCCTAGGGAGATTAGAGTATCGGTCGA” was run?
A: 1.44 log2 normalized intensity

Reference: article PMC10726135, “HNF4α isoforms regulate the circadian balance between carbohydrate and lipid metabolism in the liver”
